Screens (PubChem BioAssay)
hcDAF-12 act: H. contortus DAF-12 activation, primary screen. HEK293 hcDAF-12 lit1-tk-luc reporter, luminescence; 0% DMSO, 100% Δ7-dafachronic acid. activation, % at 6.8 µM. 370,000 tested, 1.4% active;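 active means activation above the mean of all tested compounds plus 3 SD, cut at about 5.5% in these data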;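 further: 100% = response to 3 µM Δ7-dafachronic acid high control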
hgDAF-12 ag: hgDAF-12 agonism, primary luciferase screen | HEK293 GAL4-hgDAF12 UAS-luciferase reporter, agonist luminescence; normalized to butyrate control | activation, % at 6.8 µM | 370,000 tested, 1.8% active;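 active means activation above a cutoff set at the mean of all screened compounds plus 3 SD, cut at about 10% in these data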;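 further: 0% = DMSO wells and 100% = sodium butyrate wells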
PolyA inh: inhibitors of polyadenylation in S. cerevisiae | activity score, % at 12 µM | AID 1875 | 300,000 tested, 0.02% active | S. cerevisiae SKY197-pL101 polyadenylation reporter, beta-gal luminescence; efflux-impaired pdr1/pdr3 knockout yeast; score 100 = 6 SD above DMSO;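 active means lowest replicate activity score at least 50, where 100 means six control SD above control mean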;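 further: yeast exposed to compound for 9 h at 30 °C; higher score means more reporter readthrough which indicates perturbed polyadenylation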
DAX1 inh-1: inhibits human nuclear receptor DAX1; AID 504766; 340,000 tested, 0.99% active; inhibition, % at 6.75 µM; P51843; HEK293 Gal4-DAX1 luciferase reporter, luminescence;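 active means inhibition above the mean over all tested compounds plus 3 SD, cut at about 4.2% in these data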;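 further: 0% = DAX1-transfected cells with DMSO and 100% = empty-vector control cells with DMSO; inhibition shows as a rise in luminescence from relieved DAX1 repression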
Target sequence (P51843 207-470 limits assumed): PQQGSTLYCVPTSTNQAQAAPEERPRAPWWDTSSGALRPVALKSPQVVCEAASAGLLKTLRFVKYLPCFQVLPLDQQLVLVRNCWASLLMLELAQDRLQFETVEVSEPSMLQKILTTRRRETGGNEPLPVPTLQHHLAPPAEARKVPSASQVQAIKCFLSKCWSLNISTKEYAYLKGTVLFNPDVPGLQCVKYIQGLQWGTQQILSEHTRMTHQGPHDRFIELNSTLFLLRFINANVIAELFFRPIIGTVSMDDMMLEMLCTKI
ssDAF-12 act: S. stercoralis DAF-12 activation, primary screen | HEK293 ssDAF-12/GRIP1 lit1-tk-luc reporter, luminescence; % of 3 µM dafachronic acid response | activation, % at 6.8 µM | 370,000 tested, 1% active | AID 652126;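 active means activation above the mean over all tested compounds plus 3 SD, cut at about 0.9% in these data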;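 further: 0% = DMSO-only wells and 100% = 3 µM delta7-dafachronic acid wells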
DAX1 inh-2: inhibitors of DAX1 repression of SF-1 activated StAR promoter | HEK293T StAR-luciferase reporter, SF-1/DAX-1 repression relief | inhibition, % at 6.8 µM | AID 652010 | 370,000 tested, 1.1% active;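 active means inhibition above the mean over all tested compounds plus 3 SD, cut at about 3.6% in these data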;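 further: 0% = DAX-1 cells with DMSO and 100% = cells lacking DAX-1 with DMSO; higher inhibition means more luminescence from relief of DAX-1 repression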
Numbers without * were called inactive. Sampled rows, rich in hits. Any-hit rate of the full collection: about 4.1%.

For CCCn1nnc(NC(=O)c2cc(Br)ccc2OC)n1 the results were hcDAF-12 act -0.8, hgDAF-12 ag 1.0, PolyA inh 7.7, DAX1 inh-1 0.7, ssDAF-12 act 1.1* and DAX1 inh-2 0.1.
COc1cc(C(C)=O)ccc1OCc1cc(C(=O)N(C)CCC2CCCCO2)no1 (stereo not drawn) was read as hcDAF-12 act 3.8, hgDAF-12 ag 10.0, PolyA inh 9.0, DAX1 inh-1 2.2, ssDAF-12 act 1.1* and DAX1 inh-2 0.8.
Cn1c(NCc2ccc(Cl)cc2)nc2ccccc21 was read as hcDAF-12 act 5.5, hgDAF-12 ag 12.6*, PolyA inh 6.5, DAX1 inh-1 1.0, ssDAF-12 act 1.5* and DAX1 inh-2 2.5.
For c1ccc(CN=C2NN=C(c3cc4ccccc4o3)CS2)cc1 the results were hcDAF-12 act -1.1, hgDAF-12 ag 2.9, PolyA inh -9.2, DAX1 inh-1 1.8, ssDAF-12 act -1.0 and DAX1 inh-2 -0.1.
Cc1ccccc1N(C)C(=O)Cn1nnc(-c2ccccc2F)n1 was read as hcDAF-12 act -2.4, hgDAF-12 ag 2.2, ssDAF-12 act -1.1 and DAX1 inh-2 0.3.
Screening COC(=O)CCCNC(=O)c1ccc2oc(CCCc3ccccc3)nc2c1 returned hcDAF-12 act 0.5, hgDAF-12 ag 3.9, PolyA inh 10.2, DAX1 inh-1 0.7, ssDAF-12 act -0.4 and DAX1 inh-2 0.2.
For Cc1ccc2nc(NC(=O)CSCC(=O)Nc3cc(C)on3)sc2c1 the results were hcDAF-12 act 0.9, hgDAF-12 ag 4.4, DAX1 inh-1 -0.3, ssDAF-12 act -0.8 and DAX1 inh-2 1.8.
Screening O=C(OC12CCCN(C1)/C(=C/c1cccnc1)C2)c1cccc(F)c1 (stereo not drawn) returned hcDAF-12 act -3.1, hgDAF-12 ag -3.3, ssDAF-12 act -2.0 and DAX1 inh-2 -2.1.
For Cc1ncc([N+](=O)[O-])n1CC(=O)Nc1ccccc1Cl the results were hcDAF-12 act -1.9, hgDAF-12 ag 2.0, DAX1 inh-1 1.4, ssDAF-12 act -1.1 and DAX1 inh-2 -0.6.
Cc1ccccc1Cn1nc(C)c(NC(=O)c2ccccc2)c1C was read as hcDAF-12 act -0.9, hgDAF-12 ag 13.0*, PolyA inh 4.0, DAX1 inh-1 -1.0, ssDAF-12 act -0.7 and DAX1 inh-2 -0.6.
For Cc1ccc(-c2ccc(C)c(N)c2C)c(C)c1N the results were hcDAF-12 act -2.4, hgDAF-12 ag -2.6, PolyA inh 19.0, DAX1 inh-1 0.3, ssDAF-12 act -1.4 and DAX1 inh-2 -1.0.
Cc1cc(NC(=O)CCCC(=O)N(CC(=O)NCCc2ccccc2)Cc2ccc(F)cc2)no1 was read as hcDAF-12 act 0.1, hgDAF-12 ag -1.8, PolyA inh 1.2, DAX1 inh-1 -0.4, ssDAF-12 act 1.1* and DAX1 inh-2 -0.6.
For COc1cccc(N2CCN(C(=O)CN3C(=O)NC4(CCCC4)C3=O)CC2)c1 the results were hcDAF-12 act -0.6, hgDAF-12 ag -1.8, PolyA inh 4.2, DAX1 inh-1 0.1, ssDAF-12 act -1.0 and DAX1 inh-2 -0.5.
CN1C(=O)C[C@@](C#N)(C(=O)NCc2ccc3c(c2)OCO3)[C@H]1c1ccccc1 was read as hcDAF-12 act 1.1, hgDAF-12 ag 2.5, ssDAF-12 act -0.4 and DAX1 inh-2 1.8.
`CC(=O)C(Sc1nn(C)c(=S)s1)C(=O)Nc1ccccc1` (stereo not drawn) gave hcDAF-12 act 1.9, hgDAF-12 ag 6.5, PolyA inh 2.3, DAX1 inh-1 1.1, ssDAF-12 act 1.0* and DAX1 inh-2 2.0.
For COC(=O)c1ccc(-c2ccc(F)cc2)nc1C the results were hcDAF-12 act 2.2, hgDAF-12 ag 11.9*, PolyA inh -9.6, DAX1 inh-1 2.0, ssDAF-12 act 0.2 and DAX1 inh-2 1.4.
Screening CC1(C)CC(=O)N(CC(=O)N2CCN(Cc3ccc4c(c3)OCO4)CC2)c2ccccc2S1(=O)=O returned hcDAF-12 act -0.9, hgDAF-12 ag -0.2, ssDAF-12 act -0.7 and DAX1 inh-2 0.0.
`c1ccc(SCCOCCN2CCc3ccccc3C2)cc1` gave hcDAF-12 act 6.3*, hgDAF-12 ag 2.6, PolyA inh 10.7, DAX1 inh-1 0.5, ssDAF-12 act -0.8 and DAX1 inh-2 0.8.
Screening Cc1ccc2c(c1)N(C(=O)CCC(=O)NC1CCCCCC1)CCO2 returned hcDAF-12 act -2.7, hgDAF-12 ag -2.3, PolyA inh -18.2, DAX1 inh-1 1.3, ssDAF-12 act -1.7 and DAX1 inh-2 1.2.
Nc1nnc(-c2ccccc2[N+](=O)[O-])o1 was read as hcDAF-12 act -1.5, hgDAF-12 ag -0.7, PolyA inh -6.1, DAX1 inh-1 1.5, ssDAF-12 act -0.8 and DAX1 inh-2 0.5.
For O=C(CC12CC3CC(CC(C3)C1)C2)NC(=S)N1CCCCC1 the results were hcDAF-12 act -1.4, hgDAF-12 ag 0.4, PolyA inh -28.3, DAX1 inh-1 0.9, ssDAF-12 act 1.2* and DAX1 inh-2 0.1.
CCOc1ccc(S(=O)(=O)N(CC(=O)O)c2ccc(C)cc2)cc1 was read as hcDAF-12 act -0.1, hgDAF-12 ag -0.4, PolyA inh 5.7, DAX1 inh-1 -0.4, ssDAF-12 act -1.7 and DAX1 inh-2 0.1.
CCN(CCN(C)C)C(=O)Cn1ncc2c1-c1cc(C)ccc1OC2 was read as hcDAF-12 act -0.5, hgDAF-12 ag 1.9, PolyA inh -21.0, DAX1 inh-1 5.6*, ssDAF-12 act -0.6 and DAX1 inh-2 -0.2.
For O=C(NCCNc1ccc([N+](=O)[O-])cc1)c1ccco1 the results were hcDAF-12 act -1.7, hgDAF-12 ag 3.2, PolyA inh -9.8, DAX1 inh-1 4.5*, ssDAF-12 act -0.9 and DAX1 inh-2 -0.8.
Screening C/C=C/c1ccccc1OCCCN1CCC(C(O)(c2ccccc2)c2ccccc2)CC1 returned hcDAF-12 act 0.4, hgDAF-12 ag -0.9, ssDAF-12 act -1.2 and DAX1 inh-2 -0.2.
`OC1CCN(Cc2cccc3ccccc23)CC1` gave hcDAF-12 act -1.0, hgDAF-12 ag 1.5, PolyA inh -1.1, DAX1 inh-1 5.0*, ssDAF-12 act -1.0 and DAX1 inh-2 -0.5.
CCOC(=O)[C@@]12CCC3=C1N(CCC3)C(=O)[C@H](CC(=O)N1CCCC1)C2 was read as hcDAF-12 act -1.1, hgDAF-12 ag -1.3, ssDAF-12 act -0.6 and DAX1 inh-2 -0.4.
COc1ccc(NC(=O)c2cc(C3CCCCN3S(=O)(=O)Cc3ccccc3)on2)cn1 (stereo not drawn) was read as hcDAF-12 act 0.9, hgDAF-12 ag 11.2*, ssDAF-12 act -1.0 and DAX1 inh-2 2.8.
